In PubChem BioAssay AID1159580 (chemical genetic matrix, 2015):
Hit rate of the full screen: of about 5,500 compounds, about 2,000 (36%) were called active. Not shown: some 18% with an inconclusive outcome. No stated cut-off is given here; in the data, active means normalized growth mostly below about 0.91 (no sharp cut-off); inconclusive means no clear call, values can overlap the other calls; inactive means mostly above about 0.92. This is one part of the list.

Assay: chemical genetic growth profiling, strain panel (AID 1159580);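 further: tested at 20 µM; growth read once vehicle control cultures reached saturation at 30 °C; 1 = growth at the plate median or of vehicle wells; lower values mean less growth of the strain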
Settings: S. cerevisiae deletion strains, growth OD
[1] = locus YAL040C, strain CLN3, active compounds read low
[2] = locus YDR363W, strain ESC2, active compounds read low
[3] = locus YER002W, strain NOP16, active compounds read low
[4] = locus YNL175C, strain NOP13, active compounds read low
[5] = locus YNL197C, strain WHI3, active compounds read low
[6] = locus YNL224C, strain SQS1, active compounds read low
[7] = locus YOR083W, strain WHI5 (second series), active compounds read low

Measured: normalized growth

NC1(C(=O)O)CCCCC1
inactive: [1] 0.993 | [2] 0.98 | [3] 1.01 | locus YJR075W, strain HOC1, active compounds read low 0.992 | locus YMR263W, strain SAP30, active compounds read low 0.995 | locus YNL153C, strain GIM3, active compounds read low 0.982 | [4] 1.01 | [5] 0.992 | [6] 0.98 | [7] 0.981

N.N.O=C(O)C1(C(=O)O)CCC1.[Pt+2]
inactive: [1] 0.986 | locus YCL061C, strain MRC1 (second series), active compounds read low 1 | locus YDR150W, strain NUM1, active compounds read low 1 | [2] 0.988 | [3] 1.02 | locus YMR307W, strain GAS1, active compounds read low 0.984 | [4] 0.998 | [5] 1.04 | [6] 1 | [7] 0.995 | locus YPL055C, strain LGE1, active compounds read low 0.998
